Screen size: about 100,000 compounds; about 770 (0.77%) were called active. No stated cut-off is given here; in the data, active means inhibition above about 50%; inactive means the rest. The list comes from a sample in which actives are over-represented; it also holds similar structures and randomly drawn compounds.
Molecular target: Gag-Pol polyprotein (Human immunodeficiency virus type 1 group M subtype B (isolate HXB2)) (UniProt P04585)
Experiment: RNase H inhibition, HIV 1 Gag Pol polyprotein, FRET biochemical assay, screening (AID 372)
Conditions: HIV-1 RT RNase H, FRET RNA/DNA substrate fluorescence; at 10 µM; hits give high values

Compound	inhibition
O=C(Nc1ccc(OC(F)(F)F)cc1)c1cccc(OCc2ccccc2)c1	0% (inactive)
COc1ccc2c(c1)c(=O)oc1cc(OCc3ccc(C(=O)O)cc3)ccc12	19% (inactive)
O=C(NC(=S)Nc1ccc2oc(-c3ccc(Cl)cc3)nc2c1)c1ccc(F)cc1	57% (active)
O=C1/C(=C\c2ccc(O)cc2)SC(=S)N1Cc1ccccc1	46% (inactive)
Fc1ccc(/C=N/c2ncn[nH]2)cc1	6% (inactive)
C=CCc1ccc(OCCCOc2c(Cl)cccc2Cl)c(OC)c1	42% (inactive)
O=C1NC(=Nc2cccc(Cl)c2Cl)S/C1=C\c1ccc(F)cc1	22% (inactive)
Cc1ccccc1NC1=C(Cl)C(=O)N(c2cccc(C)c2C)C1=O	9% (inactive)
O=C(c1ccc(I)cc1)N1CCOCC1	0% (inactive)
Cc1ccc(N=Cc2ccc(OC3CSC3)cc2)cc1C	8% (inactive)
CC1(C)OC(=O)C(=Cc2ccc(I)o2)C(=O)O1	53% (active)
COc1ccc(S(=O)(=O)N(CC(=O)NCc2ccc(Cl)cc2)Cc2ccccc2)cc1	60% (active)
COc1ccc2ccccc2c1/C=N/NC(=O)c1ccccc1C	13% (inactive)
CS/C(N)=N\N=C\c1cc([N+](=O)[O-])ccc1O	18% (inactive)
O=C(CN(c1cccc(Cl)c1)S(=O)(=O)c1ccccc1)N1CCN(Cc2ccccc2)CC1	14% (inactive)
Cc1ccc(N2C(=O)c3ccccc3C2=O)cc1C	5% (inactive)
COc1ccc(C(=O)NC(=S)Nc2ccc(-c3nc4ccc(C)cc4o3)cc2)cc1[N+](=O)[O-]	54% (active)
Cc1ccc2oc(-c3cccc(NC(=O)Cc4ccc(Cl)cc4)c3)nc2c1	42% (inactive)
C=CCOc1ccc(/C=C2\SC(N3CCN(c4ccccc4)CC3)=NC2=O)cc1	13% (inactive)
O=C(CSc1nc2ccc(N3C(=O)c4ccccc4C3=O)cc2s1)Nc1ccc(F)cc1	11% (inactive)

Compound	inhibition
CCCOC(=O)C1=C(C)NC(=O)NC1c1cccc2ccccc12 (centres undefined)	4% (inactive)
C=CCOc1ccc(C=O)cc1I	25% (inactive)
O=C(COc1ccc(Cl)cc1Br)Nc1ccc2c(c1)OCCO2	36% (inactive)
O=C1C(=O)N(c2cccc([N+](=O)[O-])c2)C(c2ccccc2F)/C1=C(/O)c1ccccc1 (centres undefined)	8% (inactive)
O=c1c(-c2ccccc2Cl)coc2cc(O)ccc12	19% (inactive)
CC(C)=NNC(=O)/C(=C/C=C/c1ccccc1)NC(=O)c1ccccc1	7% (inactive)
COc1ccc2c(c1)-c1c(ssc1=S)C(C)(C)N2C(=O)CN1C(=O)c2ccccc2C1=O	0% (inactive)
CCOC(=O)C1=C(C)N=c2s/c(=C\c3ccc(-c4cc(C)c(C)c([N+](=O)[O-])c4)o3)c(=O)n2C1c1ccc(N(C)C)cc1 (centres undefined)	56% (active)
O=c1c(O)c(-c2ccc3c(c2)OCO3)oc2ccccc12	0% (inactive)
Cc1ccc(-n2nc3ccc(NC(=O)c4ccc([N+](=O)[O-])cc4)cc3n2)cc1Cl	53% (active)
Cc1ccc(N2C(=O)C3C4C=CC(O4)C3C2=O)c(C)c1 (centres undefined)	5% (inactive)
CCCCNCCCOc1cc(Cl)ccc1Cl	57% (active)
c1ccc(NC2=Nc3cccc4cccc2c34)cc1	12% (inactive)
Cc1ccccc1COc1ccc(C=C2C(=O)NC(=S)NC2=O)cc1	60% (active)
NN1CCN(Cc2cccc3ccccc23)CC1	7% (inactive)
O=C(c1c(Cl)cccc1Cl)N1CCN(c2ccccc2)CC1	6% (inactive)
C=CCN(CC=C)CCCCOc1cccc(C)c1	5% (inactive)
CCN(CC)c1ccc(/C=N/Nc2nc(-c3cc4cccc(OC)c4oc3=O)cs2)c(O)c1	53% (active)
O=C(COc1ccc([N+](=O)[O-])cc1)Nc1ccc2oc(-c3ccccc3F)nc2c1	49% (inactive)
O=C(Nc1ccc2nn(-c3cccc([N+](=O)[O-])c3)nc2c1)c1ccccc1	22% (inactive)

Compound	inhibition
O=C(Nc1ccc([N+](=O)[O-])cc1Cl)c1cccnc1	5% (inactive)
Cc1ccc(-n2c(O)c(/C=C3\C=Nc4ccccc43)c(=O)[nH]c2=S)cc1	15% (inactive)
CC1=NN(c2ccccc2)C(=O)C1C(c1cccc([N+](=O)[O-])c1)C1C(=O)N(c2ccccc2)N=C1C (centres undefined)	12% (inactive)
Cc1ccc(C(=O)COC(=O)c2cccc(N3C(=O)C4C5C=CC(C6CC56)C4C3=O)c2)cc1 (centres undefined)	9% (inactive)
CCOC(=O)c1c2c(n(-c3ccccc3)c1C)C=C(Br)C(=O)C2=O	58% (active)
COC(=O)c1sccc1NS(=O)(=O)c1cc(Cl)ccc1Cl	35% (inactive)
CCOC(=O)CNC1=C([N+](=O)[O-])C(=O)CC(C)(C)C1	0% (inactive)
Cc1sc(NC(=O)COc2ccc(Cl)cc2Cl)c(C(N)=O)c1C	9% (inactive)
Oc1ccc(-c2cc(-c3ccc(O)cc3)nc(-c3ccccc3)n2)cc1	31% (inactive)
Cc1cc(C)c(/C(O)=C/c2nc3ccccc3oc2=O)c(C)c1	0% (inactive)
O=C(O)c1cc(-c2ccc(C=C3C(=O)c4ccccc4C3=O)o2)ccc1O	11% (inactive)
CC1=C(C#N)C(c2cccc(F)c2)C2=C(CC(c3ccccc3)CC2=O)N1 (centres undefined)	11% (inactive)
CC(C)(C)c1nnc(-c2cccc([N+](=O)[O-])c2)o1	8% (inactive)
COc1ccc(OS(=O)(=O)c2cc(Cl)c(Cl)cc2Cl)cc1	31% (inactive)
Cc1cccc(OCCOC(=O)Nc2ccc(Cl)c(Cl)c2)c1	46% (inactive)
COc1ccc(C(=O)NC(=S)Nc2ccc3oc(-c4cccc(F)c4)nc3c2)cc1OC	7% (inactive)
O=C(NC(=S)Nc1cccc(-c2nc3cc(Cl)ccc3o2)c1)c1ccc(F)cc1	57% (active)
O=C1c2ccccc2C(=O)c2c(O)c([N+](=O)[O-])cc(O)c21	20% (inactive)
CCOC(=O)C1=C(c2ccccc2)S/C(=C2/C(=S)C(C)(C)N(C(C)=O)c3ccc(C)cc32)S1	24% (inactive)

Reference: PubChem BioAssay AID372 (MTDP, 2006)
